Hit rate of the full screen: of about 5,500 compounds, about 2,000 (36%) were called active. Inconclusive results (about 18%) are left out. Rule as the data show it: active = normalized growth mostly below about 0.91 (no sharp cut-off); inconclusive = no clear call, values can overlap the other calls; inactive = mostly above about 0.92. This is one part of the list.
Assay: chemical genetic growth profiling, strain panel (AID 1159580);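 also: tested at 20 µM; growth read once vehicle control cultures reached saturation at 30 °C; 1 = growth at the plate median or of vehicle wells; lower values mean less growth of the strain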
Settings: growth OD

Measured: normalized growth

CC(C)NC[C@H](O)COc1cccc2ccccc12
inactive: S. cerevisiae deletion strains, locus YJR066W, strain TOR1, hits give low values 0.996 | S. cerevisiae deletion strains, locus YKL009W, strain mrt4, hits give low values 1.03 | S. cerevisiae deletion strains, locus YKL068W, hits give low values 1.01 | S. cerevisiae deletion strains, locus YKL085W, strain MDH1 (second series), hits give low values 0.999 | S. cerevisiae deletion strains, locus YKL085W, strain MDH1, hits give low values 0.999 | S. cerevisiae deletion strains, locus YKL160W, strain elf1, hits give low values 0.992 | S. cerevisiae deletion strains, locus YKR001C, strain vps1, hits give low values 1.04 | S. cerevisiae deletion strains, locus YKR026C, strain gcn3, hits give low values 0.978 | S. cerevisiae deletion strains, locus YKR091W, strain srl3, hits give low values 0.99 | S. cerevisiae deletion strains, locus YLL001W, strain dnm1, hits give low values 0.98 | S. cerevisiae deletion strains, locus YLL026W, hits give low values 0.98 | S. cerevisiae deletion strains, locus YLL041C, strain sdh2, hits give low values 0.997 | S. cerevisiae deletion strains, locus YLR027C, strain aat2, hits give low values 0.987 | S. cerevisiae deletion strains, locus YLR039C, strain RIC1, hits give low values 1.05 | S. cerevisiae deletion strains, locus YLR058C, strain SHM2, hits give low values 1.01 | S. cerevisiae deletion strains, locus YLR102C, strain apc9, hits give low values 1.02 | S. cerevisiae deletion strains, locus YLR113W, strain HOG1, hits give low values 1 | S. cerevisiae deletion strains, locus YLR221C, strain rsa3, hits give low values 0.991 | S. cerevisiae deletion strains, locus YLR258W, strain gsy2, hits give low values 0.985 | S. cerevisiae deletion strains, locus YLR262C, strain YPT6 (second series), hits give low values 0.974 | S. cerevisiae deletion strains, locus YLR262C, strain YPT6, hits give low values 1.02 | S. cerevisiae deletion strains, locus YLR268W, strain sec22, hits give low values 1.01 | S. cerevisiae deletion strains, locus YLR320W, strain mms22, hits give low values 0.973 | S. cerevisiae deletion strains, locus YLR330W, strain CHS5, hits give low values 1.01 | S. cerevisiae deletion strains, locus YLR342W, strain FKS1 (second series), hits give low values 0.963 | S. cerevisiae deletion strains, locus YLR342W, strain FKS1, hits give low values 0.986 | S. cerevisiae deletion strains, locus YLR357W, strain rsc2, hits give low values 0.978 | S. cerevisiae deletion strains, locus YLR370C, strain arc18, hits give low values 0.999 | S. cerevisiae deletion strains, locus YLR371W, strain rom2, hits give low values 1.03 | S. cerevisiae deletion strains, locus YLR384C, strain iki3, hits give low values 0.963 | S. cerevisiae deletion strains, locus YLR418C, strain cdc73, hits give low values 1.02 | S. cerevisiae deletion strains, locus YML016C, strain PPZ1, hits give low values 1 | S. cerevisiae deletion strains, locus YML032C, strain rad52, hits give low values 0.997 | S. cerevisiae deletion strains, locus YML120C, strain ndi1, hits give low values 1 | S. cerevisiae deletion strains, locus YML124C, strain tub3, hits give low values 1.02 | S. cerevisiae deletion strains, locus YMR058W, strain fet3, hits give low values 0.995 | S. cerevisiae deletion strains, locus YMR078C, strain ctf18, hits give low values 1.03 | S. cerevisiae deletion strains, locus YMR125W, strain sto1, hits give low values 0.966 | S. cerevisiae deletion strains, locus YMR129W, hits give low values 0.988 | S. cerevisiae deletion strains, locus YMR205C, strain PFK2, hits give low values 0.971 | S. cerevisiae deletion strains, locus YMR223W, strain ubp8, hits give low values 1.06 | S. cerevisiae deletion strains, locus YMR231W, strain pep5, hits give low values 0.988 | S. cerevisiae deletion strains, locus YMR263W, strain SAP30, hits give low values 1.01 | S. cerevisiae deletion strains, locus YMR307W, strain GAS1, hits give low values 1.06 | S. cerevisiae deletion strains, locus YNL067W, strain RPL9B, hits give low values 1.03 | S. cerevisiae deletion strains, locus YNL071W, strain lat1, hits give low values 0.997 | S. cerevisiae deletion strains, locus YNL183C, strain NPR1, hits give low values 0.995 | S. cerevisiae deletion strains, locus YNL209W, strain ssb2, hits give low values 0.987 | S. cerevisiae deletion strains, locus YNL233W, strain BNI4, hits give low values 1.02 | S. cerevisiae deletion strains, locus YNL248C, strain rpa49, hits give low values 0.989 | S. cerevisiae deletion strains, locus YNL250W, strain rad50, hits give low values 1.04 | S. cerevisiae deletion strains, locus YNL271C, strain bni1, hits give low values 1.02 | S. cerevisiae deletion strains, locus YNL298W, strain CLA4, hits give low values 1.01 | S. cerevisiae deletion strains, locus YNL307C, strain MCK1, hits give low values 1.02 | S. cerevisiae deletion strains, locus YNL322C, strain KRE1 (second series), hits give low values 0.977 | S. cerevisiae deletion strains, locus YNL322C, strain KRE1, hits give low values 1.01 | S. cerevisiae deletion strains, locus YNR049C, strain mso1, hits give low values 0.989 | S. cerevisiae deletion strains, locus YNR052C, strain pop2, hits give low values 1.01 | S. cerevisiae deletion strains, locus YOL012C, strain htz1 0.826 | S. cerevisiae deletion strains, locus YOL147C, strain pex11, hits give low values 1.02 | S. cerevisiae deletion strains, locus YOR001W, strain rrp6, hits give low values 0.994 | S. cerevisiae deletion strains, locus YOR061W, strain CKA2, hits give low values 1 | S. cerevisiae deletion strains, locus YOR069W, strain VPS5, hits give low values 1.01 | S. cerevisiae deletion strains, locus YOR070C, strain gyp1, hits give low values 0.998 | S. cerevisiae deletion strains, locus YOR080W, strain dia2, hits give low values 0.977 | S. cerevisiae deletion strains, locus YOR083W, strain WHI5, hits give low values 1.01 | S. cerevisiae deletion strains, locus YOR106W, strain vam3, hits give low values 0.997 | S. cerevisiae deletion strains, locus YOR136W, strain idh2, hits give low values 1.03 | S. cerevisiae deletion strains, locus YOR144C, strain elg1, hits give low values 1.02 | S. cerevisiae deletion strains, locus YOR184W, strain ser1, hits give low values 1.03 | S. cerevisiae deletion strains, locus YOR231W, strain MKK1, hits give low values 1.02 | S. cerevisiae deletion strains, locus YOR265W, strain rbl2, hits give low values 0.988 | S. cerevisiae deletion strains, locus YOR270C, strain vph1, hits give low values 1.03 | S. cerevisiae deletion strains, locus YOR290C, strain snf2, hits give low values 0.988 | S. cerevisiae deletion strains, locus YOR316C, strain cot1, hits give low values 1.03 | S. cerevisiae deletion strains, locus YPL051W, strain arl3, hits give low values 0.993 | S. cerevisiae deletion strains, locus YPL055C, strain LGE1, hits give low values 1.02 | S. cerevisiae deletion strains, locus YPL078C, strain atp4, hits give low values 1.01 | S. cerevisiae deletion strains, locus YPL106C, strain sse1, hits give low values 0.98 | S. cerevisiae deletion strains, locus YPL240C, strain hsp82, hits give low values 0.999 | S. cerevisiae deletion strains, locus YPL241C, strain CIN2, hits give low values 1.01 | S. cerevisiae deletion strains, locus YPL256C, strain CLN2, hits give low values 1.07 | S. cerevisiae deletion strains, locus YPR119W, strain clb2, hits give low values 1.03 | S. cerevisiae deletion strains, locus YPR141C, strain kar3, hits give low values 1.02 | S. cerevisiae deletion strains, locus YPR163C, strain tif3, hits give low values 1.02 | S. cerevisiae deletion strains, locus YPR167C, strain met16, hits give low values 1.03 | S. cerevisiae deletion strains, strain wtn01, hits give low values 1.01 | S. cerevisiae strains, strain wild type, hits give low values 1.01
